Test results reported in publication PMC7826789 (International Journal of Molecular Sciences, 2021).

Columns and labels:
Conditions in all cases: Compound Concentration (nM):1000
[1] = tested on: CDKL3
[2] = tested on: CDKL5
[3] = tested on: CHEK1
[4] = tested on: CHEK2
[5] = tested on: CIT
[6] = tested on: CLK1
[7] = tested on: CLK2
[8] = tested on: CLK3
[9] = tested on: CLK4
[10] = tested on: CSF1R-autoinhibited
[11] = tested on: CSF1R
[12] = tested on: CSK
[13] = tested on: CSNK1A1L
[14] = tested on: CSNK1A1
[15] = tested on: CSNK1D
[16] = tested on: CSNK1E
[17] = tested on: CSNK1G1
[18] = tested on: CSNK1G2
[19] = tested on: CSNK1G3
[20] = tested on: CSNK2A1
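Further: KINOMEscan scanMAX binding as percent activity remaining versus control; lower means stronger binding.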

Structure (SMILES)	Percent Control [1] [%]	Percent Control [2] [%]	Percent Control [3] [%]	Percent Control [4] [%]	Percent Control [5] [%]	Percent Control [6] [%]	Percent Control [7] [%]	Percent Control [8] [%]	Percent Control [9] [%]	Percent Control [10] [%]	Percent Control [11] [%]	Percent Control [12] [%]	Percent Control [13] [%]	Percent Control [14] [%]	Percent Control [15] [%]	Percent Control [16] [%]	Percent Control [17] [%]	Percent Control [18] [%]	Percent Control [19] [%]	Percent Control [20] [%]
CN1CCN(C(=O)c2ccc(NC(=O)Nc3ccc(N(C)c4ccnc(Nc5ccc(CS(C)(=O)=O)cc5)n4)cc3)cc2)CC1.Cl [GW830263A]	72	100	100	68	79	84	54	95	100	8.8	0	62	100	85	99	75	100	100	100	83
COc1cc2ncnc(Nc3ccc4c(cnn4Cc4ccccc4)c3)c2cc1OC.Cl [GW282449A]	100	55	100	0	100	100	100	100	100	100	100	5.1	100	100	100	97	100	100	100	82
NS(=O)(=O)c1ccc(N/N=C2\C(=O)Nc3ccc(C(=O)NCc4ccncc4)cc32)cc1 [GW300657X]	84	6.5	100	67	87	67	17	92	75	83	99	87	60	83	92	98	87	100	67	53
COC(=O)Nc1nc2ccc(Oc3ccc(NC(=O)Nc4cc(C(F)(F)F)ccc4F)cc3)cc2s1.Cl [GW693917A]	15	38	95	76	1.8	42	100	82	100	86	2.3	70	92	83	100	98	96	100	94	91
